In PubChem BioAssay AID588354 (The Scripps Research Institute Molecular Screening Center, 2011):
Screen size: about 360,000 compounds; about 430 (0.12%) were called active. The entries come from a sample that favours actives as a whole. Values without a mark were called inactive.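 Rule for the calls: active = inhibition above the campaign mean plus 3 SD, with each screening campaign given its own cutoff (cut at about 60% in these data); inactive = the rest.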

Each compound was assayed against Nuclear receptor coactivator 1 (Homo sapiens) (UniProt Q15788) (assay: SRC1 coactivator transcriptional activity inhibitors, primary screen, cell-based, luminescence (AID 588354;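 note: 0% = DMSO treated cells and 100% = gossypol at 36 µM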)). Conditions: HEK293 GAL4-SRC1 luciferase reporter, at 3.6 µM, hits give high values.
Chain of Nuclear receptor coactivator 1 (Homo sapiens) (Q15788 whole entry, looked up, the tested form may be a part): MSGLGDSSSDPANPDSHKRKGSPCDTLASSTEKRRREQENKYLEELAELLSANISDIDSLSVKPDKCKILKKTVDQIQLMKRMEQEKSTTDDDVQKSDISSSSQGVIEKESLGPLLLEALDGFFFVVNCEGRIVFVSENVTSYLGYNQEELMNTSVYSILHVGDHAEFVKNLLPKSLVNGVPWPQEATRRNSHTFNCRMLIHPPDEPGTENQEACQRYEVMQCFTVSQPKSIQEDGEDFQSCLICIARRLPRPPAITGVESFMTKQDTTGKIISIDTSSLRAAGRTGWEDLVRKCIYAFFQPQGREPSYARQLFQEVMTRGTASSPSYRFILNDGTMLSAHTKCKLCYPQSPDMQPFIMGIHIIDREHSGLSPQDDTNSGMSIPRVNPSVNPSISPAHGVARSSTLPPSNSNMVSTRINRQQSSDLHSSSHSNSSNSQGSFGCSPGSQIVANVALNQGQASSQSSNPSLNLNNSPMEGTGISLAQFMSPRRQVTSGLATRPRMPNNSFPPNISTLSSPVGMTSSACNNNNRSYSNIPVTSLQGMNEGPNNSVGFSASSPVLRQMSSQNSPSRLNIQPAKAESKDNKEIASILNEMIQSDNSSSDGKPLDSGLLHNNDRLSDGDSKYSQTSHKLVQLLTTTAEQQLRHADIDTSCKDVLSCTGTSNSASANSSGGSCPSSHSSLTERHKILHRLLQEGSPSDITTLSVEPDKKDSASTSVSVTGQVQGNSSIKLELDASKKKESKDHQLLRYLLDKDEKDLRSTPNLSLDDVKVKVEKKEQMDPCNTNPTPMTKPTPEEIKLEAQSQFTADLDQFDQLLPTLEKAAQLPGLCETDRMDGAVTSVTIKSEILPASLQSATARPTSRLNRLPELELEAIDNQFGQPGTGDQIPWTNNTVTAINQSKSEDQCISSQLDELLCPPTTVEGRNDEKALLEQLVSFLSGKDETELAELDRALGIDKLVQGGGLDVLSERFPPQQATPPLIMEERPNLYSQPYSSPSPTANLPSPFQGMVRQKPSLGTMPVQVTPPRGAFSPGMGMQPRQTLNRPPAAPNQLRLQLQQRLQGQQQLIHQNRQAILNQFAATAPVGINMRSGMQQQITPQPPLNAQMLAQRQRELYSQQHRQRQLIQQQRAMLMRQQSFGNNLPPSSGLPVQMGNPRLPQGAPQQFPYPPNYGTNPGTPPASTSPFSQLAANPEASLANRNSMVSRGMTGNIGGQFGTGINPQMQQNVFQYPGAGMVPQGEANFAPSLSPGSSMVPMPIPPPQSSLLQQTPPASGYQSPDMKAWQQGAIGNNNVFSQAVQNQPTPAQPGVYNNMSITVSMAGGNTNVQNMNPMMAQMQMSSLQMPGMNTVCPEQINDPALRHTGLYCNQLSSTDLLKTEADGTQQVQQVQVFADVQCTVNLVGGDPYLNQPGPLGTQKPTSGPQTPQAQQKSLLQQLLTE

Question: How did the inhibition turn out when Cc1oc(C(N)=O)cc1COc1ccc(C(N)=O)cc1 was run?
Answer: 11.6%

Question: With CC(C)(C)SCCSC1=CC(=O)CC(c2ccccc2)C1 (configuration not stated) as the compound, how does the inhibition read?
Answer: -111%

Question: Cc1nc(COc2cc3oc(=O)cc(C)c3cc2Cl)cs1 was tested. Which inhibition did it give?
Answer: -6.18%

Question: For CC(NC(=O)c1ccccc1C(=O)O)c1ccc(-n2ccnc2)cc1 (configuration not stated), which inhibition is on record?
Answer: -1.09%

Question: How did the inhibition turn out when CCn1nc(NC(=O)c2ccco2)c2cc3ccc(C)cc3nc21 was run?
Answer: 5.64%

Question: How did the inhibition turn out when Cc1ccc(S(=O)(=O)N2CCN=C2SCc2c(F)cccc2Cl)cc1 was run?
Answer: -14.6%

Question: Which inhibition does the source give for C[C@H]1CN([C@@H](C)CO)C(=O)c2cc(-c3cccc(F)c3)cnc2O[C@@H]1CN(C)S(C)(=O)=O here?
Answer: 4.48%

Question: With CCCCCC(O)c1cccc(OCc2ccc3ccccc3n2)c1 (configuration not stated) as the compound, how does the inhibition read?
Answer: -17.6%

Question: With CC12C(=O)N(n3cnnc3)C(=O)C1C1C=CC2C1 (configuration not stated) as the compound, how does the inhibition read?
Answer: -10.2%

Question: For C[C@H]1CN([C@@H](C)CO)C(=O)c2cc(Br)cnc2O[C@H]1CN(C)S(=O)(=O)c1cccs1, which inhibition is on record?
Answer: -44.2%

Question: How did the inhibition turn out when O=C(O)COCC(=O)NCc1csc2ccc(Cl)cc12 was run?
Answer: 11.9%

Question: With COc1ccc(C(=O)Nc2ccccc2C(=O)N/N=C/c2ccc(O)c(OC)c2)cc1 as the compound, how does the inhibition read?
Answer: 64.2% (active)

Question: How did the inhibition turn out when O=C(NN=Cc1ccccc1O)NN=Cc1ccccc1O was run?
Answer: 63% (active)

Question: With O=C(Nc1cccc(Cc2ccccc2)c1)Nc1ccc2nc([C@@H]3O[C@H](CO)[C@@H](O)[C@H](O)[C@H]3O)[nH]c2c1 as the compound, how does the inhibition read?
Answer: -1.54%

Question: Which inhibition does the source give for Cn1c(-c2ccc(C(F)(F)F)cc2)cc2onc(-c3ccccc3)c2c1=O here?
Answer: -53.3%

Question: Which inhibition does the source give for Cc1ccsc1C(=O)OCC(=O)NCCc1ccccc1 here?
Answer: -29.4%

Question: How did the inhibition turn out when CC(C)(C)c1ccc(Oc2ccc(N)cc2)cc1 was run?
Answer: 74% (active)

Question: With Cc1ccc(CSCC2Nc3ccc(C(=O)N4CCN(c5ccc(F)cc5)CC4)cc3NC2=O)cc1 (configuration not stated) as the compound, how does the inhibition read?
Answer: 2.74%

Question: For C=CCOc1ccccc1/C=N/NC(=O)Cc1ccccc1, which inhibition is on record?
Answer: -8.79%

Question: COc1ccc(-c2nnc(SCC(=O)Nc3cccnc3Cl)n2C)cc1 was tested. Which inhibition did it give?
Answer: 16.4%

Question: For CC1CCCN(CCOCCOc2ccccc2-c2ccccc2)C1 (configuration not stated), which inhibition is on record?
Answer: 9.99%

Question: Which inhibition does the source give for CC(C)(C)C(=O)NCCCNc1ccc([N+](=O)[O-])cc1 here?
Answer: -24.3%

Question: Which inhibition does the source give for CC1(C)CC(CNCCC(c2ccc(F)cc2)c2ccco2)CCO1 (configuration not stated) here?
Answer: 12.7%

Question: Which inhibition does the source give for CC(C)(C)c1nc2ccccc2c(=O)n1N1C(=O)c2ccccc2C1=O here?
Answer: 6.03%

Question: With Cc1cc(C)n2nc(C(=O)N(C)C(c3ccccc3)c3ccccc3)nc2n1 as the compound, how does the inhibition read?
Answer: -3.03%

Question: With O=C(COC(=O)c1ccco1)Nc1ccc(Cl)cn1 as the compound, how does the inhibition read?
Answer: -10.8%

Question: For Cn1cc(/C=C/C(=O)N2CCCC(C(=O)c3ccc(C(F)(F)F)cc3)C2)cn1 (configuration not stated), which inhibition is on record?
Answer: 8.39%

Question: How did the inhibition turn out when CCOC(=O)c1ccccc1N1C(=O)C2Sc3[nH]c(=O)sc3C(/C=C/c3ccccc3)C2C1=O (configuration not stated) was run?
Answer: -1.18%

Question: With CCCCCCCCn1c2c(c(=N)c3c1CCC3)CCCC2 as the compound, how does the inhibition read?
Answer: 69% (active)

Question: With COc1ccc(CNC(=O)CN2C(=O)c3ccccc3S2(=O)=O)cc1 as the compound, how does the inhibition read?
Answer: 2.81%

Question: For CCN(CC)C(=O)CSC1c2ccccc2C(=O)N1c1ccccc1 (configuration not stated), which inhibition is on record?
Answer: -5.03%

Question: Which inhibition does the source give for Cc1nc(-c2ccccc2)sc1-c1nc(-c2ccccc2)ncc1S(=O)(=O)c1ccccc1 here?
Answer: 7.02%

Question: Which inhibition does the source give for C[C@@H](NC(=O)c1nc[nH]c1C(=O)N1CCN(C(=O)OC(C)(C)C)CC1)c1ccccc1 here?
Answer: -15.6%

Question: How did the inhibition turn out when Cc1cc(C)nc(-n2ncc3c2CC(c2ccc(C(C)C)cc2)CC3=O)n1 (configuration not stated) was run?
Answer: -16.7%

Question: How did the inhibition turn out when CCn1nc(C(=O)Nc2ccc(N3CCOCC3)cc2)c2ccccc2c1=O was run?
Answer: -1.53%

Question: O=C(NNS(=O)(=O)Cc1ccccc1)c1ccc([N+](=O)[O-])cc1 was tested. Which inhibition did it give?
Answer: -4.79%

Question: Which inhibition does the source give for Cc1cc(NC(=O)CSc2nccn2-c2ccc([N+](=O)[O-])cc2)no1 here?
Answer: -17%

Question: CCN(c1ccccc1)S(=O)(=O)c1ccc(OCC(=O)N2CCCC2)cc1 was tested. Which inhibition did it give?
Answer: -2.15%

Question: For CC(CCn1cccn1)NC(=O)CCc1nnc(CCc2ccccc2)o1 (configuration not stated), which inhibition is on record?
Answer: 11.7%

Question: O=C(Nc1cc(S(=O)(=O)N2CCOCC2)ccc1N1CCOCC1)c1c(F)cccc1Cl was tested. Which inhibition did it give?
Answer: 4.42%

Question: CC1CCCC(C)N1/N=C/c1ccccc1OC(F)F (configuration not stated) was tested. Which inhibition did it give?
Answer: -2.18%

Question: Which inhibition does the source give for CN(C)S(=O)(=O)c1ccc(Oc2ccc(S(=O)(=O)N(C)C)cc2)cc1 here?
Answer: 21.5%

Question: How did the inhibition turn out when COC(=O)CNC(=O)c1ccc2c(c1)S(=O)(=O)c1ccccc1C2=O was run?
Answer: -9.27%

Question: How did the inhibition turn out when CCOc1ccc(S(=O)(=O)N2CCN(C(=O)c3oc4ccccc4c3C)CC2)cc1 was run?
Answer: -3.94%

Question: COc1ccc2c(c1)N(C)/C(=C1/SC(=S)N(NC(C)=O)C1=O)S2 was tested. Which inhibition did it give?
Answer: -35.2%

Question: CCN(C(=O)COC(=O)CCOc1cccc(C)c1)c1c(N)n(Cc2ccccc2)c(=O)[nH]c1=O was tested. Which inhibition did it give?
Answer: 4.13%

Question: How did the inhibition turn out when CC(C)CCNC(=O)CCNS(=O)(=O)c1ccc(Cl)cc1 was run?
Answer: -13%

Question: For COc1cccc(OCc2cc(/C=N/NC(=O)c3nc(Cl)c(Cl)c(N)c3Cl)ccc2OC)c1, which inhibition is on record?
Answer: -14.2%

Question: For C=CCC1(CC=C)CCCN1C(=O)c1cc(COc2ccc(-n3cncn3)cc2)on1, which inhibition is on record?
Answer: -1.06%

Question: For O=C(NCCc1ccccc1)Oc1ccc(Cl)cc1, which inhibition is on record?
Answer: -56.8%

Question: How did the inhibition turn out when CCOC1=C2CN(S(=O)(=O)c3ccc(C)cc3)[C@H](c3cccs3)C[C@H]2[C@H]2C(=O)N(c3ccccc3)C(=O)[C@H]2C1 was run?
Answer: 0.21%

Question: How did the inhibition turn out when CC(Oc1ccc(Cl)cc1Cl)C(=O)/C=C/N(C)C (configuration not stated) was run?
Answer: -17.4%

Question: COc1ccc(Cn2cccc(NC(=O)Nc3ccc(C#N)cc3)c2=O)cc1 was tested. Which inhibition did it give?
Answer: 13.7%

Question: How did the inhibition turn out when Cc1ccnc2nc(C(=O)OCC(=O)N(CC(C)C)CC(C)C)nn12 was run?
Answer: 2.84%

Question: How did the inhibition turn out when COc1ccc(NC(=O)CSc2nc(NS(=O)(=O)c3ccc(C)cc3)cc(=O)[nH]2)cc1 was run?
Answer: -19.6%

Question: How did the inhibition turn out when CC(C)c1cccc(C(C)C)c1Nc1cn[nH]c1 was run?
Answer: -5.74%

Question: With COCCN(Cc1nc(-c2ccc(C(F)(F)F)cc2)no1)C(C)C as the compound, how does the inhibition read?
Answer: -8.16%

Question: CS(=O)(=O)Nc1ccccc1C(=O)OCC(=O)NC1CC1 was tested. Which inhibition did it give?
Answer: -13.3%

Question: Which inhibition does the source give for CCOc1ccccc1NS(=O)(=O)c1c[nH]c(C(=O)OC)c1 here?
Answer: -15%

Question: CN(C(=O)Nc1ccc(Cl)cc1)n1cnc2ccccc2c1=O was tested. Which inhibition did it give?
Answer: -15.6%

Question: Cc1cccc(C(=O)N2CCCC(Nc3ccc(C(C)C)cc3)C2)n1 (configuration not stated) was tested. Which inhibition did it give?
Answer: 1.61%

Question: With CC1CN(c2nc(-c3ccccc3)nnc2-c2ccccc2)CC(C)O1 (configuration not stated) as the compound, how does the inhibition read?
Answer: 10.6%

Question: For O=C(COC(=O)CCOc1ccccc1)Nc1cc(S(=O)(=O)N2CCCCC2)ccc1Cl, which inhibition is on record?
Answer: -9.87%

Question: How did the inhibition turn out when COc1ccc(OC)c(NC(=O)CN(C)CCOc2ccc(Br)cc2)c1 was run?
Answer: -10.8%

Question: With CC[C@H]1CN2CCc3cc(OC)c(OC)cc3[C@@H]2C[C@@H]1C[C@H]1NCCc2cc(OC)c(OC)cc21 as the compound, how does the inhibition read?
Answer: 94.8% (active)

Question: With CC1(NC(=O)CCS(=O)(=O)c2ccc(Cl)cc2)CCS(=O)(=O)C1 (configuration not stated) as the compound, how does the inhibition read?
Answer: -3.53%

Question: COCCOC1CCN(C(=O)c2ccc(OC)c(OC3CCN(C(C)C)CC3)c2)CC1 was tested. Which inhibition did it give?
Answer: -0.27%

Question: With Cc1cc(=O)oc2c3c(cc(OCC(=O)NCC(O)c4ccccc4)c12)OC(C)(C)CC3 (configuration not stated) as the compound, how does the inhibition read?
Answer: -22.4%

Question: How did the inhibition turn out when Cc1ccsc1C(=O)OCC(=O)c1cc(C)n(CC2CCCO2)c1C (configuration not stated) was run?
Answer: 82.3% (active)

Question: Which inhibition does the source give for O=C(O)C1C2CC2CN1C(=O)c1ccc(Cl)cc1Cl (configuration not stated) here?
Answer: 10.7%

Question: With CCCNC(=O)C1(C)CCN(C(=O)c2ccccc2OC(F)(F)F)C1 (configuration not stated) as the compound, how does the inhibition read?
Answer: -5.22%

Question: For CC1CCCCC12NC(=O)N(CC(=O)N1CCN(c3ccccc3)CC1)C2=O (configuration not stated), which inhibition is on record?
Answer: 1.99%

Question: How did the inhibition turn out when COc1ccc(OC)c(S(=O)(=O)Nc2cccc(-c3ccc4nncn4n3)c2)c1 was run?
Answer: -20.7%

Question: For Cc1cc(NC(=O)CSC2=NS(=O)(=O)c3cc(Cl)ccc3N2)no1, which inhibition is on record?
Answer: -31%

Question: How did the inhibition turn out when O=C(CCc1ccc(S(=O)(=O)N2CCOCC2)cc1)Nc1ccc2ccccc2c1 was run?
Answer: -5.83%

Question: CCCCN(C(=O)CCNC(=O)NC12CC3CC(CC(C3)C1)C2)c1c(N)n(CCCC)c(=O)[nH]c1=O was tested. Which inhibition did it give?
Answer: 4.35%

Question: CC1(C)CN(Cc2cccnc2)C(=O)[C@H]1CC(=O)Nc1ccc(Br)cc1 was tested. Which inhibition did it give?
Answer: -2.09%

Question: How did the inhibition turn out when COc1ccc2c(c1)c(=Cc1ccc(N(C)C)cc1)c1cc(-c3ccccc3)[n+](C)n12 was run?
Answer: 64.1% (active)

Question: For COc1ccc(N2CCN(C(=O)Cn3cnc4sc(C)c(S(=O)(=O)N5CCOCC5)c4c3=O)CC2)cc1, which inhibition is on record?
Answer: 1.72%

Question: With COCCCC1CCN(C(=O)C2CCC(=O)N(C3CCCCCC3)C2)CC1 (configuration not stated) as the compound, how does the inhibition read?
Answer: 2.7%

Question: How did the inhibition turn out when O=C(CCNC(=O)c1ccc([N+](=O)[O-])cc1)Nc1ccccc1N1CCOCC1 was run?
Answer: -16.9%

Question: How did the inhibition turn out when CCC(C)NC(=O)c1cc(Cl)ccc1OC (configuration not stated) was run?
Answer: 3%

Question: How did the inhibition turn out when COc1ccc(CCN2C(=O)N(c3ccc(OC)cc3)C(=O)C2CC(=O)Nc2ccc(OC)cc2)cc1 (configuration not stated) was run?
Answer: -12.4%

Question: Which inhibition does the source give for Nc1nc(SCC(=O)N2CCN(S(=O)(=O)c3ccc(Cl)cc3)CC2)n[nH]1 here?
Answer: 9.56%

Question: Which inhibition does the source give for COc1ccccc1C(=O)NC(=O)COC(=O)c1ccco1 here?
Answer: 3.45%

Question: With O=S(=O)(NCc1ccc2c(c1)OCO2)c1cccc2nsnc12 as the compound, how does the inhibition read?
Answer: -3.02%

Question: How did the inhibition turn out when O=C(NCc1ccccc1)C(c1ccco1)N(C(=O)c1csnn1)c1ccccc1F (configuration not stated) was run?
Answer: -7.13%

Question: How did the inhibition turn out when Cc1ccccc1-c1cc(C(=O)NCC2CC2)n(CC2CC(c3cccnc3)=NO2)n1 (configuration not stated) was run?
Answer: 2.14%

Question: How did the inhibition turn out when Cc1ccc(NC(=O)CN2CCC3(O)CCCCC3C2c2ccc3c(c2)OCO3)c(C)c1 (configuration not stated) was run?
Answer: 5.71%

Question: O=C(Nc1cc2c3c(c1)C1CCCC1CN3CC1CCCC21)c1ccc([N+](=O)[O-])cc1 (configuration not stated) was tested. Which inhibition did it give?
Answer: -2.56%

Question: With C=CC[C@H](CC(=O)OC(C)(C)C)C(=O)OC[C@H]1CCCN1C(=O)[C@H](CC=C)CC(=O)N(CCO)Cc1ccccc1 as the compound, how does the inhibition read?
Answer: -0.47%

Question: For N#CC1(NC(=O)COc2ccc3oc4ccccc4c3c2)CCCCC1, which inhibition is on record?
Answer: 2.18%
